The values that follow come from PubChem BioAssay (EPA / NIEHS).

Activity calls are given as the source filed them. How the source made its calls: active means hit-call score of the fitted dose curve at least 0.9, where 1 is the maximum; inactive means score below 0.9.

Read-out in the experiment: CYP2E1 (gene 1571)
The experiment is described as follows: LTEA_HepaRG_CYP2E1: Life Technologies and Expression Analysis (LTEA) Assay for CYP2E1 using HepaRG (AID 2283485). As to conditions: mRNA level, 48 h; actives raise or lower the signal. How it is done: LTEA_HepaRG is a cell based, multiplexed-readout assay that uses HepaRG, a human liver cell line, with measurements taken at 48 hours after chemical dosing on a 96-well plate.LTEA_HepaRG_CYP2E1 is one of 102 assay component(s) measured in the LTEA HepaRG cell culture assay. It is a marker of NR mediated metabolism.Data from the assay component LTEA_HepaRG_CYP2E1 was analyzed into 1 endpoint. This assay endpoint, LTEA_HepaRG_CYP2E1, was analyzed with bidirectional fitting relative to DMSO as the negative control and baseline of activity. Using a type of inducible reporter, measures of mRNA induction for gain or loss-of-signal activity can be used to understand regulation of transcription factor activity. To generalize the intended target to other relatable targets, this assay endpoint is annotated to the cyp intended target family, where the subfamily is xenobiotic metabolism.
A total of 1060 chemcials from the ToxCast library were tested in eight-point concentration-response experiments. Cell culture and cytotoxicity assays were conducted at Thermo Fisher Scientific's Custom Services facility (Madison, WI). A single lot of human HepaRG cells (Thermo Fisher Scientific, Frederick, MD) was used for the cell culture experiments. 96-well format collagen type I coated plates of human HepaRG cells were prepared using established methods. Briefly, cryopreserved HepaRG cells were thawed, plated at a density of approximately 100,000 cells/well in HepaRG Thaw, Plate, and General Purpose media (HPRG770, Thermo Fisher Scientific), and incubated for 48 hours. 0.5% DMSO was selected as vehicle control to balance the requisite need of DMSO in HepaRG cultures to maintain differentiation (for example, baseline metabolism, proportions of hepatocytes vs. cholangiocytes), while enabling further hepatic receptor pathway activation (for example, PXR and CAR) in response to chemical exposure. 48 hours after plating, the culture medium was replaced with HepaRG Serum-Free Incudtion Media. Cells were exposed to each test chemical in duplicate and maintained in CO2 incubators for another 48 hours. Chemical plates were thawed to room temperature and 200x concentrations of treatment groups were prepared. 8-point conentration-reponse curves were made with the highest exposure at 100 uM, followed by half-log dilutions, all in 0.5% DMSO. Each test plate contained variouse controls, induction positive controls (1mM phenobarbital), cytotoxicity positive controls ([…] aflatoxin B1), vehicle controls (0.5% DMSO), and total lysis controls (0.5% DMSO). Cell morphology images were taken using an Essen IncuCyte FLR automated microscope, with six 96-well plates imaged in about 24 minutes. Images were captured and exported and JPEG files. Spent culture media was transfered to black-well plates for the LDH assay, and remaining media was sorted at -80 C for later use. Cells were treated with RLT buffer and frozen until shipped for gene expression analysis. Total RNA was isolated from the cell suspension in 75 uL of Buffer RLT (Qiagen, Germantown, MD 20874) by Quintiles/Expression Analysis (Durham, NC) using a custom isolation procedure. Total RNA from each plate well was transferred to a preamplification plate. Fluidigm's 96.96 Dynamic ArrayTM (Fluidigm, Amsterdam, the Netherlands) technology was used for gene expression analyses by quantitative reverse transcription polymerase chain reaction (qRT-PCR, performed by Quintiles/Expression Analysis, Durham, NC)89. Standard TaqManTM Assays (Applied Biosystems/ThermoFisher Scientific, Foster City, CA) were used to assess the expression of 93 genes selected based on their selectivity and sensitivity to important hepatic receptors known to be modulated by environmental chemicals; importance in human hepatocyte functionality; and hepatotoxicity. […]
As for `OCC(O)CO`, the result was inactive. Same read-out and setting: to `CCCCOC(=O)CCCCC(=O)OCCCC` belongs “inactive”. As to `CCCCCCCC(=O)OC`, the result was inactive. Regarding `NC(=Nc1ccccc1)Nc1ccccc1`, the compound was called inactive. Consider `NC1CCCCC1`, for which the compound was classed as inactive. As for `COc1ccc(OC(F)(F)F)cc1CN[C@H]1CCCN[C@H]1c1ccccc1`, the concentration at half-maximal activity (AC50) was 16.8 µM (active).

As to `CC(C)NCC(O)c1ccc(O)c(O)c1` (stereo not given), the AC50 was 0.304 µM (active). On to `O=C(Oc1ccccc1)c1cccc(C(=O)Oc2ccccc2)c1`, for which the result was inactive. Take `Cc1ccc(-c2cc(C(F)(F)F)nn2-c2ccc(S(N)(=O)=O)cc2)cc1`: the AC50 is 38.2 µM (active). For `CN(C)C(=O)NC1(c2ccccc2)CCN(CC[C@@]2(c3ccc(F)c(F)c3)CN(C(=O)c3ccccc3)CCO2)CC1`, the half-maximal activity concentration (AC50) is 29.6 µM (active).

With `CC(COCC(C)OC(=O)c1ccccc1)OC(=O)c1ccccc1` (stereo not given), the compound was classed as inactive. Consider `CC(C)c1cccc(C(C)C)c1NC(=O)NS(=O)(=O)c1cc(C(C)(C)O)co1`, for which the AC50 is 33.9 µM (active).

Turning to `O=C(O)c1[nH]n(-c2ccc(S(=O)(=O)O)cc2)c(=O)c1N=Nc1ccc(S(=O)(=O)O)cc1`, the call was inactive. With `C#CC(O)C(CC)CCCC` (stereo not given), the compound was classed as inactive.

For `Cc1cc(SC2=C(O)C[C@@](CCc3ccc(N)cc3)(C(C)C)OC2=O)c(C(C)(C)C)cc1CO`, the AC50 was 7.16 µM (active). As for `CC(=O)O[C@]1(C(C)=O)CC[C@H]2[C@@H]3C=C(Cl)C4=CC(=O)[C@@H]5C[C@@H]5[C@]4(C)[C@H]3CC[C@@]21C`, the AC50 is 36.9 µM (active). In the case of `COC(=O)CCC(=O)OC`, the result was inactive.

For the compound `O=C(NS(=O)(=O)/C=C/c1cccs1)c1ccc(F)cc1Br`, the AC50 is 25.3 µM (active). Regarding `CCCCC(CC)COP(=O)(OCC(CC)CCCC)OCC(CC)CCCC` (stereo not given), the AC50 is 19.3 µM (active). With `O=C1c2c(O)cccc2Cc2cccc(O)c21`, the outcome was inactive. Regarding `CN(C)CCCN1c2ccccc2Sc2ccc(Cl)cc21`, the half-maximal activity concentration (AC50) is 13.3 µM (active). As for `CS(=O)(=O)c1ccc([C@@H](C[C@H]2CCC(=O)C2)C(=O)Nc2cnccn2)cc1Cl`, the outcome was inactive. `CCc1cc(C2=C(C(=O)O)N(c3ccccc3C(F)(F)F)S(=O)(=O)c3ccccc32)cc2c1OCO2`: the AC50 is 56.8 µM (active). On the same count and under the same terms, for `O=C1NC(=O)C(c2ccccc2)(c2ccccc2)N1` the value was 29.7 µM (active). Consider `CCCCCCCCCC[N+](C)(C)[O-]`, for which the call was inactive. As to `CCC(C)N(C)C(=O)c1cc2ccccc2c(-c2ccccc2Cl)n1` (stereo not given), the concentration at half-maximal activity (AC50) was 14.1 µM (active). As to `CCCCC(CC)CO` (stereo not given), the outcome was inactive. As to `CC(=O)OCC(COC(C)=O)OC(C)=O`, the compound was called inactive. For the compound `Cc1cc(Cc2ccc(N)c(C)c2)ccc1N`, the half-maximal activity concentration (AC50) was 24.6 µM (active). Turning to `COC(=O)CCCC(=O)OC`, the compound was called inactive. As for `CN(C)C(=O)NC1(c2ccccc2)CCN(CCC[C@]2(c3ccc(Cl)c(Cl)c3)CCCN(C(=O)c3ccccc3)C2)CC1`, the AC50 is 17.7 µM (active). In the case of `c1ccc2occc2c1`, the result was inactive. Regarding `COc1ccc(C(=O)Nc2nc3ccccc3c(NCc3ccccc3)c2C#N)cc1`, the AC50 was 20 µM (active).

For `O=C(O)CC(O)(CC(=O)O)C(=O)O`, the compound was classed as inactive. Still for that read-out and setting: for `CCCCCCC(C=O)=Cc1ccccc1` the value was “inactive”; for `CCCC(=O)O`, “inactive”. Take `S=c1[nH]c2ccccc2s1`: the compound was classed as inactive.

As for `CC(C)COC(=O)CCCCC(=O)OCC(C)C`, the call was inactive. As to `CCCCCCCCCCCCCCOS(=O)(=O)O`, the concentration at half-maximal activity (AC50) is 42.3 µM (active). Take `Cc1occc(=O)c1O`: the outcome was inactive.

What is called AC50 is the concentration at which the activity in the assay is half-maximal.
